Giardia FBPA inh-1 = qHTS Assay for Inhibitors of Fructose-1,6-bisphosphate Aldolase from Giardia Lamblia. purified Giardia FBPA. Potency, µM (series often up to 59.6 µM), for inactives: at the highest dose activity, negative = inhibition, usual class: inhibitors. 290,000 tested, 0.71% active. AID 2451, 2010; also: potency is read from the fitted curve at half-maximal effect; nearly all actives have a fitted effect of over 55% in size
Target sequence (A8B2U2 whole entry, looked up): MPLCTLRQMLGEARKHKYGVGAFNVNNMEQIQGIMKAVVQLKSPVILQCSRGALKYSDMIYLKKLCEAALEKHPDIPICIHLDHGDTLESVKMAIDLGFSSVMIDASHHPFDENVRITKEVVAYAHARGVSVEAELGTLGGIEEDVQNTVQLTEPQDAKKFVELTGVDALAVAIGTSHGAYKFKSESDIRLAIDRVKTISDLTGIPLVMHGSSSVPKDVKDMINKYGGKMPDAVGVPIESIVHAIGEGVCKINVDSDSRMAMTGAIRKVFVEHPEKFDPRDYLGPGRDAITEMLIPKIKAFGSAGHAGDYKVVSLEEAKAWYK
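Giardia FBPA (40 nM reagent) was preincubated 10 min at RT with compound (up to 57.5 uM final), then substrate plus GAPDH/TPI/NAD/arsenate coupling system with diaphorase/resazurin was added; resorufin fluorescence (525/598 nm) was read after 20 min.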
FMDV antiviral = High Throughput Screening for Foot and Mouth Disease Virus Antivirals; FMDV antiviral cell-based qHTS; Potency, µM (titrated, usually from 57.9 µM), inactives show at the top dose activity change, negative = inhibition, hits mostly inhibitors; 410,000 tested, 1.2% active; calls by dose curve; tested in HEK293T cells; also: read-out not given here; potency is read from the fitted curve at half-maximal effect; nearly all actives have a fitted effect of over 45% in size
HCMV antiviral = qHTS Assay for inhibitors of the human cytomegalovirus (HCMV) | HFF cells, HCMV-luciferase reporter, 72 h; active compounds read low | activity change, negative = inhibition, % at 57.5 µM | 410,000 tested, 4.5% active; in the data active = activity change below about -60%; inconclusive = no clear call, values can overlap the other calls; inactive = above about -39%
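Inhibition of viral replication was scored as loss of reporter luminescence in HFFs infected with HCMV-luciferase (MOI 1 PFU/cell) for 72 h; compounds tested at 2 doses, normalized to buffer and Salinomycin controls.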
HCV inh = qHTS Assay for Inhibitors of Hepatitis C Virus (HCV); Huh7.5.1 HCVcc-Cre infection, luciferase reporter, 44 h; Potency, µM (highest dose often 41.8 µM), without a hit: top-dose activity change, negative = inhibition, hits mostly inhibitors; 340,000 tested, 3.4% active; AID 651820, 2012; also: potency is read from the fitted curve at half-maximal effect
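After 44 h co-culture of compound, cells and HCVcc-Cre (~0.5 moi), substrate is added for 15 min at room temperature and luciferase measured over 15 sec. Cells were seeded at 1,000/well and pre-cultured 4 h.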
MARV entry inh = qHTS for inhibitors of binding or entry into cells for Marburg Virus. Marburg virus pseudotyped entry inhibition, cell reporter. Potency, µM (doses to about 37.8 µM), inactives show at the highest dose activity change, negative = inhibition, hits mostly inhibitors. 300,000 tested, 1.8% active; calls by dose curve; tested in HEK293 cells; also: potency is read from the fitted curve at half-maximal effect
Lassa entry inh = qHTS for Inhibitors of binding or entry into cells for Lassa Virus. Lassa virus pseudotype entry inhibition, cell reporter. 300,000 tested, 1.2% active. Potency, µM (series often up to 37.9 µM), inactives show top-dose activity change, negative = inhibition, hits mostly inhibitors; calls by dose curve; tested in HEK293 cells; also: potency is read from the fitted curve at half-maximal effect; nearly all actives have a fitted effect of over 50% in size
Giardia growth = qHTS Assay for Inhibitors of Fructose-1,6-bisphosphate Aldolase from Giardia Lamblia: Giardia lamblia growth inhibition. shares compounds with Giardia FBPA inh-1. Giardia lamblia trophozoite growth inhibition. Potency, µM (titrated, usually from 57.5 µM), for inactives: at the top dose activity change, negative = inhibition, hits mostly inhibitors. 1,500 tested, 5% active;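 also: potency is read from the fitted curve at half-maximal effect; trophozoites exposed to compound for 48 h at 37 °C; nearly all actives have a fitted effect of over 70% in size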
Mammal cell tox = qHTS Assay for Inhibitors of Fructose-1,6-bisphosphate Aldolase from Giardia Lamblia: Mammalian cellular toxicity; shares compounds with Giardia FBPA inh-1; mammalian cell viability counter-screen, qHTS; Potency, µM (titrated, usually from 57.5 µM), without a hit: top-dose viability change, negative = toxicity, actives largely listed as inhibitors; 1,500 tested, 4% active; AID 2786, 2010;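 also: Chinese hamster ovary cells used as mammalian cytotoxicity surrogate; viability measured as cellular ATP by luminescence; potency is read from the fitted curve at half-maximal effect; compound exposure lasted 48 h before reading; nearly all actives have a fitted effect of over 60% in size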
Giardia FBPA inh-2 = qHTS Assay for Inhibitors of Fructose-1,6-bisphosphate Aldolase from Giardia Lamblia: Primary screen confirmation | shares compounds with Giardia FBPA inh-1 | purified Giardia aldolase enzyme activity, qHTS | Potency, µM (highest dose often 57.5 µM), for the others: at the top dose activity change, negative = inhibition, most hits filed as inhibitors | 1,500 tested, 5% active; also: potency is read from the fitted curve at half-maximal effect; nearly all actives have a fitted effect of over 45% in size
Rabbit FBPA inh = qHTS Assay for Inhibitors of Fructose-1,6-bisphosphate Aldolase from Giardia Lamblia: Rabbit FBPA Selectivity; Potency, µM (doses to about 57.5 µM), inactives show at the highest dose activity, negative = inhibition, usual class: inhibitors; 1,500 tested, 4% active; Rabbit muscle FBPA enzyme inhibition, selectivity counter-screen; shares compounds with Giardia FBPA inh-1; also: potency is read from the fitted curve at half-maximal effect; nearly all actives have a fitted effect of over 60% in size
Target sequence (P00883 whole entry, looked up): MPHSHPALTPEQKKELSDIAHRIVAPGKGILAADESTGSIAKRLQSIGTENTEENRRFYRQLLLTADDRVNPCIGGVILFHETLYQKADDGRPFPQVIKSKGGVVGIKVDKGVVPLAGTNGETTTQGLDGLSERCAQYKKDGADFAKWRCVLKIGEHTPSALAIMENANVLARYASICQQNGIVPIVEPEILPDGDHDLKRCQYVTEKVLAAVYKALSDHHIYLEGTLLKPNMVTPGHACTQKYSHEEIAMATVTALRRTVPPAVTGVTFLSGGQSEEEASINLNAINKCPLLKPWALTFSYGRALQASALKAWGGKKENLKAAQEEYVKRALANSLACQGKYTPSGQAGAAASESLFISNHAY
GAPDH coupling = qHTS Assay for Inhibitors of Fructose-1,6-bisphosphate Aldolase from Giardia Lamblia: Coupling assay counterscreen confirmation. shares compounds with Giardia FBPA inh-1. GAPDH coupling enzyme counterscreen, biochemical, qHTS. Potency, µM (doses to about 57.5 µM), inactives show at the top dose activity change, negative = inhibition, hits mostly inhibitors. 1,500 tested, 6% active. AID 2795, 2010; also: potency is read from the fitted curve at half-maximal effect; nearly all actives have a fitted effect of over 55% in size
* hit, by the source's call; ? = inconclusive; nt = no result given; ! = not confirmed by another sample; [ ] = dose if it differs, or a comment. Hits are enriched below; roughly 8.3% of the tested compounds scored in any of these assays. Unless noted, calls follow the shape of the dose curve; as a rule, active = well fitted curve in the direction sought with a large enough effect; inconclusive = small, poorly fitted or top-dose-only effect, or another doubt; inactive = no such curve, though single readings can be large; an effect the other way counts as inactive or inconclusive. % is scaled to controls: 0 for no effect and ±100 for the full control effect.

SMILES | Giardia FBPA inh-1 | FMDV antiviral | HCMV antiviral | HCV inh | MARV entry inh | Lassa entry inh | Giardia growth | Mammal cell tox | Giardia FBPA inh-2 | Rabbit FBPA inh | GAPDH coupling
Cc1ccc(NS(=O)(=O)c2cc(-c3cc(C)no3)ccc2C(C)C)nc1 | 20µM* | 55% | -1 | 20% | nt | nt | -4% | 9% | ? | ? | ?
Cn1cnc2c(SCc3ccccc3)ncnc21 | nt | 51% | -19 | 5% | ? | ? | nt | nt | nt | nt | nt
O=C(O)CSc1c(O)c2ccccc2[nH]c1=O | 18µM* | -1% | 58 | 12% | nt | nt | ? | 1% | -18% | -20% | -18%
Cc1noc(C)c1-c1cc(NCCN2CCOCC2)ncn1 | 1% | 12% | nt | nt | nt | nt | nt | nt | nt | nt | nt
CCCCN1CCc2[nH]c(=S)[nH]c(=O)c2C1 | 16µM* | -18% | -7 | 8% | ? | 8% | ? | -3% | 5% | -3% | 2%
COC(=O)C1(C(=O)OC)CC2=CC(CC2=O)Cc2ccccc2[C@@H]1C[N+](=O)[O-] (some centres undefined) | -1% | nt | nt | nt | nt | nt | nt | nt | nt | nt | nt
O=C(Nc1nnc(C2=COCCO2)o1)c1ccc(S(=O)(=O)N2CCCCC2)cc1 | 16µM* | -16% | -10 | 22% | -15%[46.1 µM] | 7%[46.1 µM] | ? | -9% | 11% | 16% | -1%
COc1ccc(-c2nn(CCC(=O)O)cc2/C=N/NC(N)=S)cc1 | 16µM* | -9% | 32 | 14% | 17%[46.1 µM] | 0% | 3%[10.4 µM] | 18% | 1% | 2% | 11%
COc1ccc(CCn2c(NN)nc3c2c(=O)[nH]c(=O)n3C)cc1 | 5µM* | -22% | -14 | ? | ? | -24%[46.1 µM] | 1%[10.4 µM] | -11% | 32µM* | ? | 25µM*
O=C(O)CN(CCN(CC(=O)O)CC(=O)O)CCN(CC(=O)O)CC(=O)O | 7.9µM*! | nt | nt | nt | -29% | 2% | ? | 21% | ? | 14% | 1%
COc1ccc(Nc2ncc(C(=O)Nc3ccc(F)cc3F)c3ccccc23)cc1 | nt | 0% | -28 | nt | -13%[46.1 µM] | -2%[46.1 µM] | nt | nt | nt | nt | nt
COC(=O)/C=C1\S/C(=N/N=C/c2ccccc2)NC1=O | 0% | -5% | 25 | 30% | -15% | 12% | nt | nt | nt | nt | nt
COc1ccc(O)c(CN2CCOc3c(cc(-c4cccc(OC)n4)cc3OC)C2)c1 | nt | -14% | nt | nt | nt | nt | nt | nt | nt | nt | nt
COc1ccccc1CNC1CCCc2ccccc21 (centres undefined) | 16µM* | -2% | -8 | -1% | ? | -2%[46.1 µM] | ? | 0% | 3% | 4% | 10%
Cn1c(NN=O)nc2ccccc21 | 7.9µM* | 2% | -100* | ? | ? | ? | -22% | 16µM* | 0% | -2% | 2%
Cc1ccc(NC(=O)Cn2c(=O)n(Cc3nc(-c4ccccc4)no3)c(=O)c3ccccc32)c(C)c1 | nt | -17% | 16 | nt | nt | 14%[46.1 µM] | nt | nt | nt | nt | nt
CCCOc1ccc(C(=O)Nc2cc3nn(-c4ccc(CC)cc4)nc3cc2C)cc1 | nt | 31% | 4 | nt | -22%[46.1 µM] | 18%[46.1 µM] | nt | nt | nt | nt | nt
C=CCc1cc(C)ccc1OCCOCCN1CCN(C)CC1 | 16µM* | -4% | -15 | ? | nt | nt | 22% | -7% | 1% | 0% | 9%
O=C(c1ccco1)N1CCN(Cc2cccc3ccccc23)CC1 | 16µM* | -8% | -16 | -4% | 5µM* | 10µM* | ? | -3% | 4% | 7% | 8%
NS(=O)(=O)c1cccc(NC(=S)NC(=O)c2cccc([N+](=O)[O-])c2)c1 | 18µM* | 25% | -8 | 2% | 26%[46.1 µM] | 7% | 3%[10.4 µM] | 2% | 1% | 3% | 5%
CNC(=O)Oc1cccc(-c2cn3cc(OC(=O)NC)ccc3n2)c1 | ? | 0% | 30 | -21% | ? | ? | nt | nt | nt | nt | nt
Cc1ccc(S(=O)(=O)/N=C2/C=C(Sc3ncn[nH]3)C(=O)c3ccccc32)cc1 | 0.45µM* | -25% | nt | 4µM* | ? | 2.9µM* | 7.1µM* | 20µM* | 2.5µM* | 10µM* | 3.2µM*
CC(C(=O)Nc1ccccc1C(F)(F)F)N1CCN(C)CC1 (centres undefined) | 16µM* | 2% | 24 | 2% | nt | nt | -7%[10.4 µM] | 9% | 4% | -3% | 13%
Cn1nnnc1SCc1ccc(C(=O)Nc2nccs2)cc1 | 0% | 51% | -30 | -9% | 21% | ? | nt | nt | nt | nt | nt
Cc1ccc(C(=O)Nc2nnc(-c3ccncc3)o2)cc1 | 14µM* | 33% | 3 | 6% | ? | ? | -5% | 12% | 13% | 4% | -13%
SMILES | Giardia FBPA inh-1 | FMDV antiviral | HCMV antiviral | HCV inh | MARV entry inh | Lassa entry inh | Giardia growth | Mammal cell tox | Giardia FBPA inh-2 | Rabbit FBPA inh | GAPDH coupling
COC(=O)c1ccc(NC(=O)CN2CCN(CC#N)CC2)cc1 | 25µM* | 12% | -18 | 22% | ? | ? | -5%[38.3 µM] | 14% | 1% | -2% | 2%
O=P(O)(O)CP(=O)(O)O | 6.3µM* | nt | nt | nt | nt | nt | 119% | 9% | 24% | 2% | 15%
CC(C)CON=C1C[C@@H](O)[C@@H](O)[C@@H]2[C@H]3C(=O)N(C[C@@H]4CCCO4)C(=O)[C@@H]3CC[C@H]12 | nt | nt | nt | nt | -10%[14.2 µM] | nt | nt | nt | nt | nt | nt
COc1cc2c(cc1OC)C(C)N(C(=O)c1c(C)noc1C)CC2 (centres undefined) | 4% | -7% | ? | -6% | nt | nt | nt | nt | nt | nt | nt
N#C/C(=C\c1ccccc1)C(=O)NNS(=O)(=O)c1cccc([N+](=O)[O-])c1 | nt | -17% | 40 | 4% | -19% | 2% | nt | nt | nt | nt | nt
COc1ccccc1NC(=O)CN(c1ccc([N+](=O)[O-])cc1)S(=O)(=O)c1ccccc1 | -5% | -12% | -4 | 1% | ? | ? | nt | nt | nt | nt | nt

Assay outcomes deposited in PubChem by National Center for Advancing Translational Sciences (NCATS).
